Results reported in PubChem BioAssay (Tox21).
Records with an inconclusive call do not appear. Values without a mark were called inactive. Calls of active or inactive are those of the source. Calls follow the shape of the dose curve; as a rule, active = well fitted activation curve with a large enough effect in the signal ratio in the repeat runs, with a control signal flat (not every such curve was filed as active); inconclusive = weak or mixed curves; inactive = flat fitted curve, though single readings scatter; the % refers to the signal ratio.

assay: qHTS assay for small molecule activators of the heat shock response signaling pathway (AID 743210); conditions: HeLa HSE-bla reporter, beta-lactamase ratio, 5 h; series mostly up to 62.6 µM; activation: at the top concentration;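 also: HeLa cells with beta-lactamase reporter driven by heat shock elements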
Outline: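 Following overnight attachment, HSE-bla HeLa cells received test compounds for 5 h at 37 C; beta-lactamase activity was then detected via FRET substrate fluorescence.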
% is scaled to controls: 0 for no effect and ±100 for the full control effect.

Compound	outcome	activation
O=C1N=C(O)CN1/N=C/c1ccc(-c2ccc([N+](=O)[O-])cc2)o1	inactive	–
OCC#CCO	–	-0.0275% [at 81.1 µM]
CCOC(=O)/C=C\C(=O)OCC	inactive	–
CCCCCC/C=C/CCCCCCCC(=O)O	inactive	–
CCCCC/C=C\C/C=C\CCCCCCCC(=O)OC	–	0.0165%
S=c1nc[nH]c2nc[nH]c12	inactive	–
CC(C)(C)C1CCC(O)CC1 (stereo unspecified)	inactive	–
CC(=O)[C@@]1(O)CC[C@H]2[C@@H]3CCC4=CC(=O)CC[C@]4(C)[C@H]3CC[C@@]21C	inactive	–
CCCCCCCCCC(=O)O	–	-1.05% [at 81.1 µM]
NCc1cccc(CN)c1	inactive	–
CC(C)n1c(/C=C/[C@@H](O)C[C@@H](O)CC(=O)O)c(-c2ccc(F)cc2)c2ccccc21	inactive	–
CCCCC(CC)COC(=O)CCCCCCCC(=O)OCC(CC)CCCC (stereo unspecified)	inactive	–
OCC1CCCO1 (stereo unspecified)	inactive	–
CCOC(=O)C1OC1c1ccccc1 (stereo unspecified)	inactive	–
C=C(C)C(=O)OCCC[Si](OC)(OC)OC	inactive	–
O=[N+]([O-])c1cc(N(CCO)CCO)ccc1NCCO	–	1.63%

Compound	outcome	activation
CC1=CC[C@H]2C[C@@H]1C2(C)C	inactive	–
CCCCC(CC)C(=O)OCCOCCOCCOC(=O)C(CC)CCCC (stereo unspecified)	inactive	–
Oc1ccc2ccccc2c1	inactive	–
CCCCCCCCCCC=CC1CC(=O)OC1=O (stereo unspecified)	inactive	–
C[C@@H]1O[C@@H](OC[C@H]2O[C@@H](Oc3c(-c4ccc(O)c(O)c4)oc4cc(O)cc(O)c4c3=O)[C@H](O)[C@@H](O)[C@@H]2O)[C@H](O)[C@H](O)[C@H]1O	inactive	–
O=C(c1cc(O)c(O)c(O)c1)c1ccc(O)c(O)c1O	–	-1.25%
Oc1ccc(OCc2ccccc2)cc1	inactive	–
Cc1cc(Cc2ccc(N)c(C)c2)ccc1N	inactive	–
CNC[C@H](O)[C@@H](O)[C@H](O)[C@H](O)CO	inactive	–
CC(C)(C)C(=O)C1C(=O)c2ccccc2C1=O	inactive	–
Nc1nc2ncc(CNc3ccc(C(=O)N[C@@H](CCC(=O)O)C(=O)O)cc3)nc2c(=O)[nH]1	inactive	–
Cc1cc(NS(=O)(=O)c2ccc(N)cc2)no1	inactive	–
O=C1O[C@H](CO)[C@@H](O)[C@H](O)[C@H]1O	inactive	–
O=c1c(-c2ccc(O)cc2)coc2cc(O)ccc12	–	3.41%
CCC(=O)O	–	-0.03% [at 81.1 µM]
